Assay outcomes from PubChem.
An excerpt weighted towards active compounds, which were near 4.7% of everything screened.
Calb FLC: affects C. albicans growth with fluconazole. growth inhibition, % (no concentration beside the values). AID 1979. 0.57% of 300,000 active. C. albicans CaCi-2 (fluconazole-resistant clinical isolate) + fluconazole, Alamar Blue growth, 48 h;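 active means growth inhibition above about 58% in most replicates, limit read from the data, passing the limit was not always enough; inconclusive means exactly half the replicates above a set limit; inactive means most replicates below a set limit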;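 further: all wells also contain fluconazole at 8 µg/ml as a sub-toxic cotreatment; 0% = median of DMSO wells and 100% = median of geldanamycin control wells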
tim10-1 inh: growth inhibitors of tim10-1 mutant yeast. S. cerevisiae tim10-1 ts strain growth, BacTiter-Glo, 24 h. inhibition, % at 20 µM. 2.2% of 330,000 active. AID 463190;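 active means inhibition of at least 40%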;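 further: mutant grown at 25 °C; 0% = DMSO wells with yeast and 100% = wells holding no yeast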
SKKanGAS inh: SKKanGAS growth inhibition; S. pyogenes SKKanGAS, kanamycin growth, BacTiter-Glo, 6 h; 1.3% of 300,000 active; inhibition, % at 7.5 µM;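 active means mean replicate score, as percent of positive control median, at least 50; inconclusive means mean below 50 but one replicate at or above 50; inactive means mean and every replicate below 50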;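 further: strain carries kanamycin resistance gene driven by streptokinase promoter and grows in 40 µg/ml kanamycin; loss of luminescence reflects streptokinase promoter inhibition or plain growth inhibition; 0% = median of DMSO wells and 100% = positive control at its reference dose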
PfHsp90 yeast 2: inhibits growth of yeast expressing Plasmodium falciparum Hsp90. inhibition, % at 9.4 µM. 0.32% of 310,000 active. S. cerevisiae expressing PfHsp90, BacTiter-Glo ATP, 48 h; yeast lacking PDR1 and PDR3 efflux regulators;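 active means every replicate shows inhibition above about 80%, whatever the replicate mean, limit read from the data; inconclusive means mean inhibition reaches the set limit but some replicate falls short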;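 further: 0% = DMSO neutral controls and 100% = 20 µM radicicol positive controls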
TIM10 inh: growth inhibitors of TIM10 yeast strain | S. cerevisiae TIM10 strain growth, BacTiter-Glo luminescence, 24 h | inhibition, % at 10 µM | 1.4% of 330,000 active;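 active means inhibition of 40% or more at the single tested concentration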;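 further: wild-type TIM10 isogenic control strain grown at permissive 25 °C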
tim23-1 inh: inhibits growth of tim23-1 mutant yeast; AID 463212; 1.3% of 330,000 active; S. cerevisiae tim23-1 growth, BacTiter-Glo luminescence, 24 h; inhibition, % at 20 µM;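 active means growth inhibition of the mutant yeast at or above 50%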;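 further: temperature-sensitive mutant grown at 25 °C; plate controls were DMSO-treated mutant yeast for no effect and medium wells lacking yeast for full effect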
tim23-1 confirm: confirmation of tim23-1 mutant yeast growth inhibitors | 83% of 4,400 active | S. cerevisiae tim23-1 growth, BacTiter-Glo luminescence, 24 h | shares compounds with tim23-1 inh | AID 463218 | inhibition, % at 20 µM;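 active means inhibition above about 39% in either of two replicate wells at 20 µM, limit read from the data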;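 further: temperature-sensitive tim23-1 mutant grown at 25 °C; 0% = DMSO wells with yeast and 100% = medium wells without yeast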
An asterisk follows results filed as active.

Screening CCOC(=O)c1sc(N(Cc2ccccc2)C(=O)CCl)nc1C returned Calb FLC 0, tim10-1 inh 20, SKKanGAS inh -4, PfHsp90 yeast 2 -9, TIM10 inh 14, tim23-1 inh 62* and tim23-1 confirm 48*.
Screening Cc1ccc(S(=O)(=O)N2C(=O)[C@@H]3Cc4ccccc4CN3C2=O)cc1 returned Calb FLC 3, tim10-1 inh 23, SKKanGAS inh -9, PfHsp90 yeast 2 11, TIM10 inh 14, tim23-1 inh 51* and tim23-1 confirm 41*.
For COC(=O)c1cc(C(=O)N2CCc3ccccc32)cc([N+](=O)[O-])c1 the results were Calb FLC 3, tim10-1 inh -4, SKKanGAS inh 3, PfHsp90 yeast 2 -11, TIM10 inh 6 and tim23-1 inh 20.
Screening O=C1NC(c2ccccc2Cl)=N/C1=C/c1ccco1 returned Calb FLC -1, tim10-1 inh 16, SKKanGAS inh 5, PfHsp90 yeast 2 12, TIM10 inh 31, tim23-1 inh 53* and tim23-1 confirm 22.
`Nc1nc(-c2ccc(NC(=O)c3ccco3)cc2)cs1` gave Calb FLC 2, tim10-1 inh 35, SKKanGAS inh 16, PfHsp90 yeast 2 33, TIM10 inh 39, tim23-1 inh 56* and tim23-1 confirm 70*.
`COc1cc(C(=O)Nc2ccncc2)cc(OC)c1OC` gave Calb FLC 27, tim10-1 inh 2, SKKanGAS inh -4, PfHsp90 yeast 2 -1, TIM10 inh -1 and tim23-1 inh -1.
For O=C(N/N=C/C(Cl)=C/c1ccccc1)c1ccccc1F the results were Calb FLC -7, tim10-1 inh 21, SKKanGAS inh -6, PfHsp90 yeast 2 -7, TIM10 inh 4, tim23-1 inh 51* and tim23-1 confirm 27.
Screening Cc1ccn2c(NC(=O)c3ccccc3)c(-c3cccs3)nc2c1 returned Calb FLC 23, tim10-1 inh 6, SKKanGAS inh 2, TIM10 inh -21 and tim23-1 inh -4.
For COc1cc2sc3cc(NCc4ccc(C)o4)ccc3c(=O)c2cc1OC the results were tim10-1 inh 20, TIM10 inh 14, tim23-1 inh 58* and tim23-1 confirm 72*.
`COc1ccc(C(CNC(=O)CSc2ccc(Br)cc2C)N2CCOCC2)cc1` (stereo not drawn) gave Calb FLC -9, tim10-1 inh 24, SKKanGAS inh 2, TIM10 inh 12 and tim23-1 inh 27.
Screening Cc1ccc(S(=O)(=O)N2CCc3ccccc3C2)cc1 returned Calb FLC 5, tim10-1 inh 14, SKKanGAS inh 10, PfHsp90 yeast 2 -3, TIM10 inh -3 and tim23-1 inh 37.
Screening CCCC(=O)N1CCN(c2nnc(-c3ccccc3)c3ccccc23)CC1 returned Calb FLC 14, tim10-1 inh -30, SKKanGAS inh -5, PfHsp90 yeast 2 11, TIM10 inh -33 and tim23-1 inh -14.
Screening CC(OC(=O)CCCN=C1NS(=O)(=O)c2ccccc21)C(=O)Nc1ccc(F)c(F)c1F (stereo not drawn) returned Calb FLC 6, tim10-1 inh 5, SKKanGAS inh 2, PfHsp90 yeast 2 7, TIM10 inh 9 and tim23-1 inh -14.
Screening Cc1ccc2c(nc3s/c(=C/c4cccs4)c(=O)n32)c1C returned PfHsp90 yeast 2 -3.
Screening CCOc1ccc(/C=C(\C)C(=O)c2c(C)cc(C)[nH]c2=O)cc1 returned Calb FLC -6, tim10-1 inh 10, SKKanGAS inh 7, PfHsp90 yeast 2 -8, TIM10 inh 7 and tim23-1 inh -5.
`C[C@H]1C(c2ccc(F)cc2)=NN(c2ccccc2)[C@@H]1CO` gave tim10-1 inh 31, PfHsp90 yeast 2 -22, TIM10 inh 16, tim23-1 inh 51* and tim23-1 confirm 30.
Screening Cc1cccc(Nc2nc(-c3cccs3)cs2)n1 returned Calb FLC -21, tim10-1 inh 6, SKKanGAS inh 7, PfHsp90 yeast 2 0, TIM10 inh 30 and tim23-1 inh 44.
